The text below walks through data of paper PMC11574364.

Common to all, as to assay: protein domain microarray probed with biotinylated miRNA; Domain array: 20 mM Tris-HCl pH 7.4, 200 mM KCl, 0.2 mM EDTA, 0.05% NP40, 2 ug/ul heparin, overnight 4 C. ORF array: PBS pH 7.0 with RNase inhibitor, 100 ng RNA; high values mean tight binding
Holding throughout (conditions): ssRNA

For one assay, the target named is T1, YTHDF1 (Homo sapiens, UniProt Q9BYJ9).
T1 sequence: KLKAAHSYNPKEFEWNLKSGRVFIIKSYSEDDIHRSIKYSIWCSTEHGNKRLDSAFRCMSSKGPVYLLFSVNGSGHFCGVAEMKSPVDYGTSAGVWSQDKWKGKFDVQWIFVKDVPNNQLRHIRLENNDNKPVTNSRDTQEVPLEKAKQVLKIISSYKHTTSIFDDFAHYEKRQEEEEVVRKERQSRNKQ

The next assay concerns the target T2, RBM27 (Homo sapiens, UniProt Q9P2N5).
T2 sequence: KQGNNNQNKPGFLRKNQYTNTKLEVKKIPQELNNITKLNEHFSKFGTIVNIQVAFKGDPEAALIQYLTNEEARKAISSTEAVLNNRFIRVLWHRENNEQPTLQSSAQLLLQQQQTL

Another assay deals with T3, STAU2(3) (Homo sapiens, UniProt Q9NUL3).
T3 chain: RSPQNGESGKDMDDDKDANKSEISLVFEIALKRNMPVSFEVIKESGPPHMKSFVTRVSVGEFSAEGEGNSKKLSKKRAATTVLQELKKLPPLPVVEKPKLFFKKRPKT

The target of a further assay is T4, RKHD3(1-2) (Homo sapiens, UniProt Q6ZN04).
T4 sequence: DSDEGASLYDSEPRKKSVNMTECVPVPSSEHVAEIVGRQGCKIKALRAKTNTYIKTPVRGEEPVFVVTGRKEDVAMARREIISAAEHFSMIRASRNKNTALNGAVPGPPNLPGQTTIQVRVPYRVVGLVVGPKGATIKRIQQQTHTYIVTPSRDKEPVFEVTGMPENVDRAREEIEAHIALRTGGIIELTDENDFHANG

A further assay addresses T5, RBM19(2-4) (Homo sapiens, UniProt Q9Y4C8).
T5 sequence: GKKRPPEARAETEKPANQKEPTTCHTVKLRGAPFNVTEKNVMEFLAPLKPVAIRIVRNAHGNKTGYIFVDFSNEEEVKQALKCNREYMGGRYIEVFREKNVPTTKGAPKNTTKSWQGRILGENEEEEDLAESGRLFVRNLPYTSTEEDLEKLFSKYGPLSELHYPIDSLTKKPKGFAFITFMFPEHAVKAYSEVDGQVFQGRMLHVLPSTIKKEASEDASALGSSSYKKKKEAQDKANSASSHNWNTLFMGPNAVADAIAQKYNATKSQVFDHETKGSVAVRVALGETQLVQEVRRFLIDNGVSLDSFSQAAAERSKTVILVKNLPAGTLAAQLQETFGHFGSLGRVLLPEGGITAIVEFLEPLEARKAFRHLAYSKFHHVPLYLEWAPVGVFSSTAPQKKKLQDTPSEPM

A further assay concerns the target T6, RBM26(2) (Homo sapiens, UniProt Q5T8P6).
T6 sequence: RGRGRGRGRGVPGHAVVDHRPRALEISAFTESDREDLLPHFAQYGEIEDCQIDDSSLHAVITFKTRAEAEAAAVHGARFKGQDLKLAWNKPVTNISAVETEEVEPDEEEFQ

The target of the next assay is T7, RBM14 (Homo sapiens, UniProt Q96PK6).
T7 sequence: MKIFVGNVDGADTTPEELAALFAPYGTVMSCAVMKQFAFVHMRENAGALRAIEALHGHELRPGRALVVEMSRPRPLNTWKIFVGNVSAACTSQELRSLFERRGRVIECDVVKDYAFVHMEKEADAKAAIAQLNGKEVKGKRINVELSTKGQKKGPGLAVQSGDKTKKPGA

A further assay concerns the target RALYL (Homo sapiens, UniProt Q86SE5).
The next assay has as its target T8, PIG38 (Homo sapiens, UniProt Q8TC92).
T8 sequence: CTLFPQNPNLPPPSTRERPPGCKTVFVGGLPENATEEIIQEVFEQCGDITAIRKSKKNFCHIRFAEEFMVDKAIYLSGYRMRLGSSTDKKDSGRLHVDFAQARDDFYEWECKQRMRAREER

Another assay has as its target KRR1 (Homo sapiens, UniProt Q13601).

Chain of RALYL (Q86SE5 1-115): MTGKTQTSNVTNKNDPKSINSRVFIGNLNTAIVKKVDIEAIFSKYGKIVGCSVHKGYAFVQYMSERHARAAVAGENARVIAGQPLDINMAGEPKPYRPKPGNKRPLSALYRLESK
Chain of KRR1 (Q13601 36-250): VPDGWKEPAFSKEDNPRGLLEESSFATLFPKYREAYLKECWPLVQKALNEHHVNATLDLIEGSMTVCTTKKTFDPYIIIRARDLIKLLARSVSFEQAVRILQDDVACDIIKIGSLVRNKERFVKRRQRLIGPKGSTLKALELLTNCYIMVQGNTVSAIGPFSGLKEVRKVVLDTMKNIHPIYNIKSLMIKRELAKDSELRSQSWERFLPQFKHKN

With UGAGGUAGUAGGUUGUGUGGUU, the binding signal with YTHDF1 was determined as 113 ± 10.3 fluorescence intensity; with RBM27, 985 ± 77.1 fluorescence intensity; with STAU2(3), 121 ± 14.8 fluorescence intensity; in the assay with RKHD3(1-2), 1502 ± 3.98 fluorescence intensity; with RBM19(2-4) it was 1520 ± 225 fluorescence intensity; with RBM26(2), 248 ± 3.91 fluorescence intensity. For the same sequence, the binding signal with RBM14 was 66.3 ± 8.01 fluorescence intensity; with RALYL it was 1030 ± 103 fluorescence intensity; in the assay with PIG38 it was 72.8 ± 3.97 fluorescence intensity; with KRR1 it was 153 ± 3.37 fluorescence intensity.

Regarding UAGCUUAUCAGACUGAUGUUGA, the binding signal is 145 ± 5.61 fluorescence intensity with RBM27, 1110 ± 41.5 fluorescence intensity with RKHD3(1-2), 901 ± 119 fluorescence intensity in the assay with RBM19(2-4) and 190 ± 59.9 fluorescence intensity in the assay with RALYL.

Consider AGAGGUAGUAGGUUGCAUAGUU, for which the binding signal with YTHDF1 was found to be 52.7 ± 4.33 fluorescence intensity; in the assay with RBM27 it was 486 ± 29.4 fluorescence intensity; with STAU2(3), 34.1 ± 5.01 fluorescence intensity; with RKHD3(1-2), 2320 ± 70.7 fluorescence intensity; with RBM19(2-4) it was 2390 ± 546 fluorescence intensity; with RBM26(2), 168 ± 6.55 fluorescence intensity. Also, the binding signal stood at 26.3 ± 7.16 fluorescence intensity with RBM14, 932 ± 89.3 fluorescence intensity with RALYL, 44.1 ± 0.488 fluorescence intensity in the assay with PIG38 and 73.6 ± 7.55 fluorescence intensity with KRR1.

Take CAGUGCAAUGAUGAAAGGGCAU: the binding signal stood at 51.305 ± 0.0212 fluorescence intensity with YTHDF1; 288 ± 4.19 fluorescence intensity in the assay with RBM27; 37.5 ± 2.47 fluorescence intensity with STAU2(3); 1440 ± 55 fluorescence intensity with RKHD3(1-2); 2090 ± 439 fluorescence intensity in the assay with RBM19(2-4); 25.8 ± 3.42 fluorescence intensity in the assay with RBM26(2). For the same sequence, the binding signal in the assay with RBM14 came out at 23.1 ± 3.36 fluorescence intensity; in the assay with RALYL, 381 ± 18.7 fluorescence intensity; in the assay with PIG38, 31.7 ± 0.785 fluorescence intensity; with KRR1, 74.2 ± 2.13 fluorescence intensity.

As for UGAGGUAGUAGGUUGUAUAGUU, the binding signal came out at 22.8 ± 4.72 fluorescence intensity in the assay with YTHDF1; 102 ± 16.8 fluorescence intensity in the assay with RBM27; 1250 ± 20.7 fluorescence intensity with RKHD3(1-2); 902 ± 121 fluorescence intensity with RBM19(2-4); 23.4 ± 0.552 fluorescence intensity with RBM26(2); 319 ± 85.1 fluorescence intensity in the assay with RALYL. For the same sequence, the binding signal was 21.4 ± 1.44 fluorescence intensity in the assay with PIG38 and 20.5 ± 1.99 fluorescence intensity in the assay with KRR1.

Take UGAGGUAGUAGGUUGUAUGGUU: the binding signal with YTHDF1 stood at 76.9 ± 5.2 fluorescence intensity; with RBM27 it was 657 ± 47.5 fluorescence intensity; with STAU2(3), 60.2 ± 7.26 fluorescence intensity; with RKHD3(1-2), 1740 ± 134 fluorescence intensity; in the assay with RBM19(2-4), 1810 ± 313 fluorescence intensity; with RBM26(2), 298 ± 14 fluorescence intensity. The binding signal was 39.7 ± 3.13 fluorescence intensity with RBM14, 1090 ± 62.2 fluorescence intensity in the assay with RALYL, 53 ± 2.3 fluorescence intensity with PIG38 and 92.2 ± 12.2 fluorescence intensity in the assay with KRR1.
